Compounds with a hit are over-represented: about 1.6% of the library has one in this group of screens.
SIRT5 inh = inhibitors of human sirtuin-5 desuccinylase. Q9NXA8. inhibition, % at 15 µM. Purified SirT5, succinyl-peptide AMC, trypsin-coupled fluorescence. 330,000 tested, 1.1% active; in the data active means inhibition above about 15%
Casp6 inh = caspase-6 (human) enzyme inhibition | inhibition, % at 12.5 µM | purified caspase-6, Z-VEID-R110 cleavage fluorescence | P55212 | 350,000 tested, 0.53% active | AID 686996;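 active means mean inhibition across replicates at least about 35%, with every replicate also reaching that limit, limit read from the data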;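 further: 0% = median of neutral control wells and 100% = no fluorescence left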
NSD2 inh = blocks human histone methyltransferase NSD2 | NSD2 peptide methylation, AlphaScreen, 120 min | 310,000 tested, 0.54% active | inhibition, % at 12.5 µM | O96028; in the data active means inhibition above about 50%
Target sequence (O96028 whole entry, looked up): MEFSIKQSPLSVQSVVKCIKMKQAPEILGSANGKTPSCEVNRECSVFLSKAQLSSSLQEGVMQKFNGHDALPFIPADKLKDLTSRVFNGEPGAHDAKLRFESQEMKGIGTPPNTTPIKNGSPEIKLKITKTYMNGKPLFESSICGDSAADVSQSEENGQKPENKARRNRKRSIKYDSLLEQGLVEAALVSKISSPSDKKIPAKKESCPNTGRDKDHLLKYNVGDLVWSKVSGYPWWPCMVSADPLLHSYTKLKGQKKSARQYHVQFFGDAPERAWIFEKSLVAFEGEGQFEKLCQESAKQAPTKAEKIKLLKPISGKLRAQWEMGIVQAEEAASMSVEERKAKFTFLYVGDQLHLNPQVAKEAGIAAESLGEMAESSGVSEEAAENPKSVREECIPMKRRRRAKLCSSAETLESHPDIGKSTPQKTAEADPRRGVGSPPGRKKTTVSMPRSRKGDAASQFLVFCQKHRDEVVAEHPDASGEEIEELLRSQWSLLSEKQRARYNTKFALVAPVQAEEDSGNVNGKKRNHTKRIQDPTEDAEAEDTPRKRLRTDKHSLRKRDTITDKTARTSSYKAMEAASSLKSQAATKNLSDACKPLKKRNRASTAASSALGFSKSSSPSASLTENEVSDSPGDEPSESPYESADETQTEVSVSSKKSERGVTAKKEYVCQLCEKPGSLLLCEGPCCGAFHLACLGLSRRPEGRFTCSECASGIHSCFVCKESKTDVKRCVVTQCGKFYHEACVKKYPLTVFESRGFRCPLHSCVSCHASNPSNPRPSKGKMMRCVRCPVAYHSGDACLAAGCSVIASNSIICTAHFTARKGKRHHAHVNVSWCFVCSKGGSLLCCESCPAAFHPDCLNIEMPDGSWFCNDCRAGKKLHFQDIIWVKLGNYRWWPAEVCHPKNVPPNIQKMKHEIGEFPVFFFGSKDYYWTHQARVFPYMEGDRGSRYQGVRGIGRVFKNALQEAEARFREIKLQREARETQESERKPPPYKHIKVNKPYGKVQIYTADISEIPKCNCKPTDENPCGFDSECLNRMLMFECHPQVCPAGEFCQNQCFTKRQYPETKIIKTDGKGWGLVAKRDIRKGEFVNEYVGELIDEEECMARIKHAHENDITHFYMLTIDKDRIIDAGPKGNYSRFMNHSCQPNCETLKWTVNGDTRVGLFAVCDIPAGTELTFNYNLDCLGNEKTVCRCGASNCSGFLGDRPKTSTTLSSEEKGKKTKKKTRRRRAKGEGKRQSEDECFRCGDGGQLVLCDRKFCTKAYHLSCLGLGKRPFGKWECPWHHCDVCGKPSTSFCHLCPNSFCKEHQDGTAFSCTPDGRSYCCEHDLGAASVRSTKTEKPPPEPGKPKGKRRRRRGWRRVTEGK
UBC9 SUMO inh = blocks human SUMOylation mediated by UBC9 | P63279 | HTRF SUMOylation assay, SAE1/SAE2 + UBC9, in vitro | inhibition, % at 35 µM | 290,000 tested, 0.36% active; in the data active means inhibition above about 50%, passing the limit was not always enough
The depositor's hits bear a star; / = no result given; ! = not active in a repeat.

SMILES	SIRT5 inh	Casp6 inh	NSD2 inh	UBC9 SUMO inh
COc1ccc(C(=O)/C=C/c2ccc(OCc3ccccc3)cc2)cc1CSCC(=O)O	4.5	43.9*	35.4	31.0
O=c1oc(-c2ccco2)nc2c1cnn2-c1ccccc1	/	/	-3.0	-7.6
O=C(COC(=O)CNC(=O)c1ccccc1)NC(=O)NC1CCCCC1	23.2*	0.4	0.6	/
COCCNCC(=O)C12CC3CC(CC(C3)C1)C2	22.9*	-2.1	9.5	8.9
O=c1oc(-c2cccs2)nc2sc3c(c12)CCC3	/	0.0	-0.4	51.0*
O=C1CC(N2CCN(c3ccccc3)CC2)C(=O)N1c1cccc(Cl)c1 (configuration not stated)	0.4	1.3	-1.4	12.2
COc1cc(/C=C/C(=O)O)cc(S(=O)(=O)NC2CCCC2)c1OC	-3.0	-1.3	-3.3	-21.6
C=C(C)C(=O)Nc1cccc(C2=NOC3(C2)C[C@@H](C(N)=O)N(C(=O)/C=C/C=C/C)C3)c1 (some centres not stated)	/	51.0*	/	22.1
COCC#Cc1ccc2c(c1)O[C@@H](CN(C)CC1CC1)[C@@H](C)CN([C@@H](C)CO)S2(=O)=O	-1.0	-1.6	/	/
C[C@@H]1CN([C@H](C)CO)C(=O)Cc2cc(NS(=O)(=O)c3ccc(F)cc3)ccc2O[C@H]1CN(C)CC1CCCCC1	23.2*	2.4	/	/
COc1ccccc1CNC(=O)C(NC(=O)c1ccccc1)C(C)C (configuration not stated)	-10.0	4.6	-2.6	8.0
C[C@@H]1CN([C@@H](C)CO)S(=O)(=O)c2ccc(C#CCC3CCCC3)cc2O[C@H]1CN(C)Cc1cccc(C(=O)O)c1	17.1*	18.7	/	/
COc1ccccc1CN1CC2(C1)[C@H](c1ccccc1)[C@H](CO)N2Cc1ccccc1	-1.3	0.1	/	/
CCOC(=O)C1=C(O)/C(=C/c2ccc(OCC(=O)O)c(OCC)c2)SC1=Nc1ccc(OC)cc1	14.4	35.5*	7.5	-1.0
COCC(=O)Nc1ccc2c(c1)C(=O)N(C)C[C@H](OC)[C@H](C)CN(Cc1cc(F)ccc1F)[C@H](C)CO2	11.7	-3.1	/	/
CN(C)c1ccc(CNCCC(Cc2ccccc2)c2ccco2)cc1 (configuration not stated)	-1.9	-1.2	57.0*	2.4
COc1ccccc1-c1ccc([C@H]2[C@@H](CO)N3CCCCN(Cc4ccncc4)C[C@@H]23)cc1	-7.4	2.1	/	/
Cc1noc(C)c1S(=O)(=O)Nc1ccc2c(c1)C(=O)N([C@@H](C)CO)C[C@@H](C)[C@@H](CN(C)Cc1ccc(C(F)(F)F)cc1)OCCCC[C@@H](C)O2	27.4*	-0.2	/	/
Cc1cccc(-c2ccc([C@H]3[C@@H](CO)N4C(=O)CN(S(=O)(=O)c5cccc(F)c5)C[C@@H]34)cc2)c1	17.1*	-2.6	/	/
Cc1ccc(S(=O)(=O)Nc2ccc3c(c2)C(=O)N([C@H](C)CO)C[C@H](C)[C@H](CN(C)C(=O)Cc2ccccc2)OCCCC[C@H](C)O3)cc1	15.9*	0.7	/	/
O=c1c2cc(N3CCOCC3)ccc2[nH]c(=S)n1Cc1ccccn1	/	/	-0.1	55.4*
C[C@H]1CN([C@@H](C)CO)S(=O)(=O)c2ccc(C3=CCCCC3)cc2O[C@@H]1CN(C)S(=O)(=O)c1ccc(F)cc1	33.3*	1.2	/	/
C[C@H](CO)N1C[C@H](C)[C@H](CN(C)C(=O)Nc2ccc(C(F)(F)F)cc2)OCCCC[C@H](C)Oc2ccc(NS(=O)(=O)c3ccc(F)cc3)cc2C1=O	-0.2	0.5	/	/
O=C(CC1CC1)N1[C@@H](CO)[C@@H]2c3ccccc3N(S(=O)(=O)c3ccc(F)cc3)C[C@@H]21	25.5*	1.5	/	/
O=C1/C(=C/c2cccs2)SC(=S)N1NS(=O)(=O)c1ccccc1	6.1	13.4	6.4	25.3
SMILES	SIRT5 inh	Casp6 inh	NSD2 inh	UBC9 SUMO inh
NC1=NC(=O)C(=Cc2ccccc2)S1	/	1.1	-2.2	/
Cc1ccc(S(=O)(=O)Nc2ccc3c(c2)C(=O)N([C@H](C)CO)C[C@@H](C)[C@H](CN(C)Cc2ccc4c(c2)OCO4)O3)cc1	4.1	-0.1	/	/
O=C1CN(S(=O)(=O)c2cccc(F)c2)C[C@@H]2[C@H](c3ccc(-c4ccc(F)cc4)cc3)[C@H](CO)N12	-7.6	/	/	/
Cc1ccccc1CN1CCN(Cc2ccc3cccc(F)c3n2)CC1CCO (configuration not stated)	35.9*	2.2	0.6	2.8
C[C@@H]1CN([C@H](C)CO)S(=O)(=O)c2ccc(C3=CCCCC3)cc2O[C@H]1CN(C)Cc1ccccn1	6.2	2.8	/	/
COc1ccc(C2C(C(=O)c3ccco3)=C(O)C(=O)N2c2nnc(C)s2)cc1 (configuration not stated)	-2.0	-4.0	-2.9	18.9
Cc1ccc2nc(N3C(=O)C(O)=C(C(=O)c4ccc(C)o4)C3c3ccc(O)cc3)sc2c1 (configuration not stated)	22.4*	29.0	-1.1	/
CCN1CCS/C1=C/C=C/C1=[N+](CC)CCS1	/	/	10.8	0.3
Cc1cc(C)cc(OCCNC(=O)c2cc(S(=O)(=O)N3CCOCC3)ccc2F)c1	17.4*	-0.8	-0.8	-7.2
Cc1ccc(C(C)C)c(OCCCCN2CCNCC2)c1	17.9*	-3.9	5.1	6.3
O=C(Nc1cccc(Cl)c1)c1cccc(N2C(=O)C3CC=CCC3C2=O)c1 (configuration not stated)	-2.1	35.5*	20.9	-7.0
C/C(=N/NC(=O)c1ccoc1C)c1cccc(NC(=O)C(F)(F)F)c1	/	/	-2.3	-0.8
COc1ccc(-n2c(CN3CCN(C)CC3)nc3ccc([N+](=O)[O-])cc3c2=O)c(OC)c1	-1.8	-5.5	3.6	2.9
C[C@@H]1CN([C@@H](C)CO)S(=O)(=O)c2ccc(-c3ccc(C#N)cc3)cc2O[C@@H]1CN(C)Cc1ccccn1	3.4	44.7*!	/	/
Cc1c(NS(=O)(=O)c2cc(C(=O)NCc3cccc(Cl)c3)ccc2Cl)c(=O)n(-c2ccccc2)n1C	-0.9	0.6	2.4	/
O=C1Cc2ccccc2C(=O)N1c1cccc(Cl)c1	2.7	35.2*	1.2	16.3
NC(=O)c1ccc(C(F)(F)F)cn1	32.2*	3.0	-1.5	11.6
CCCCn1c(N)c(N(CCC(C)C)C(=O)c2cccc(N3C(=O)c4ccccc4C3=O)c2)c(=O)[nH]c1=O	-3.0	-0.1	0.5	/
O=C(C[C@@H]1C[C@@H]2c3cc(NC(=O)c4cccnc4)ccc3O[C@@H]2[C@H](CO)O1)NCc1cccc(F)c1	1.3	-1.4	/	/
C[C@@H]1CN([C@@H](C)CO)C(=O)c2cc(NC(=O)Nc3ccc4c(c3)OCO4)ccc2O[C@@H]1CN(C)C(=O)Nc1ccc(C(F)(F)F)cc1	16.4*	-2.2	/	/
O=C(C[C@H]1CC[C@H]2[C@@H](COC[C@@H](O)CN2CC2CC2)O1)NCC1CC1	3.7	0.1	/	/
CC1C/C=C/C=C/C=C/C=C/C(O[C@@H]2O[C@H](C)[C@@H](O)[C@H](N)[C@@H]2O)CC2OC(O)(CC(O)CC3OC3/C=C/C(=O)O1)CC(O)C2C(=O)O (some centres not stated)	0.3	44.6*	/	-0.9
COc1ccc2c3c(n(C)c2c1)[C@H](CO)N(S(=O)(=O)c1ccccc1)CC31CCN(C)CC1	0.0	-1.0	/	/
COc1ccc2c3c([nH]c2c1)[C@H](CO)N(C(=O)C1CC1)CC31CN(C(=O)c2ccncc2)C1	15.2*	0.8	/	/
C[C@H](CO)N1C[C@H](C)[C@H](CN(C)S(=O)(=O)c2ccc(F)cc2)Oc2cc(-c3cccc(F)c3)ccc2S1(=O)=O	12.6	-0.5	/	/
CC1(C(=O)O)CCCN1C(=O)c1cccc(F)c1 (configuration not stated)	-0.6	-1.8	1.4	/

Source: PubChem
